Laboratory results: PubChem BioAssay (NCI)
“And” between values parts separate entries of the source, which are not always exact repeats. Identical values can stand only once. This is part of a sample that, as a whole, favours compounds with a hit. Of some 79,000 tested, about 15% had one in any assay. A structure can be active in one record and inactive in another. The source made the active and inactive calls. No stated cut-off is given here; in the data, active means growth inhibition above about 70%; inactive means the rest.

Experiments:
[1] = NCI Yeast Anticancer Drug Screen. Data for the mec2-1 strain (AID 157); details: S. cerevisiae mec2-1 strain, stronger effect = higher value
Procedure, shortened: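 mec2-1 yeast strain, carrying an alteration in DNA damage repair or cell cycle control, was exposed to compounds; growth inhibition was measured relative to vehicle-treated controls.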

[2] = NCI Yeast Anticancer Drug Screen. Data for the sgs1 mgt1 strain (AID 161);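 further: 0% = growth of cultures given vehicle only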; details: S. cerevisiae sgs1 mgt1 strain, stronger effect = higher value
Procedure, shortened: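 Growth of a repair-deficient yeast mutant was monitored after compound treatment and expressed as inhibition relative to vehicle-treated cultures.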

[3] = NCI Yeast Anticancer Drug Screen. Data for the CLN2oe strain (AID 163);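 further: 0% = growth of vehicle-only control cultures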; details: S. cerevisiae CLN2oe strain, stronger effect = higher value
Procedure, shortened: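 Yeast cells carrying a defined cell-cycle control alteration were exposed to test compounds. Growth inhibition was scored against vehicle-treated control cultures.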

[4] = NCI Yeast Anticancer Drug Screen. Data for the cln2 rad14 strain (AID 165);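 further: 0% = growth equal to vehicle treated cultures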; details: S. cerevisiae cln2 rad14 strain, stronger effect = higher value
Procedure, shortened: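 Yeast carrying cln2 and rad14 alterations (cell cycle control and DNA damage repair) were exposed to compounds. Growth inhibition was measured against vehicle-treated controls.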

[5] = NCI Yeast Anticancer Drug Screen. Data for the bub3 strain (AID 167); details: S. cerevisiae bub3 mutant strain, stronger effect = higher value
Procedure, shortened: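 Compounds were applied to a genetically altered yeast strain carrying a cell-cycle control defect. Growth inhibition was scored against vehicle-treated controls.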

[6] = NCI Yeast Anticancer Drug Screen. Data for the wt2 strain (AID 169);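 further: 0% = growth of vehicle-treated yeast cultures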; details: S. cerevisiae wt2 strain growth inhibition, stronger effect = higher value
Procedure, shortened: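 Yeast cells were exposed to test compounds, and growth inhibition was measured relative to vehicle-treated controls.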

[7] = NCI Yeast Anticancer Drug Screen. Data for the mlh1 strain (AID 171);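 further: 0% = growth of vehicle-treated control cultures of the same strain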; details: S. cerevisiae mlh1 strain growth inhibition, stronger effect = higher value
Procedure, shortened: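 Yeast carrying a defined genetic alteration in DNA damage repair or cell cycle control were exposed to test compounds. Growth inhibition was measured relative to vehicle-treated controls.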

[8] = NCI Yeast Anticancer Drug Screen. Data for the sgs1 strain (AID 173);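 further: 0% = growth of vehicle-only control cultures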; details: S. cerevisiae sgs1 mutant, stronger effect = higher value
Procedure, shortened: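 Yeast mutant strains carrying defined defects in DNA damage repair or cell cycle control were exposed to test compounds. Growth inhibition was scored against vehicle-treated controls.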

[9] = NCI Yeast Anticancer Drug Screen. Data for the mlh1 rad18 strain (AID 175); details: S. cerevisiae mlh1 rad18 strain growth inhibition, stronger effect = higher value
Procedure, shortened: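 Growth inhibition of the yeast strain was measured after compound exposure and expressed relative to vehicle-treated controls. The strain carries defined defects in DNA damage repair.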

[10] = NCI Yeast Anticancer Drug Screen. Data for the rad18 strain (AID 177); details: S. cerevisiae rad18 mutant growth inhibition, stronger effect = higher value
Procedure, shortened: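 Yeast carrying a defined DNA damage repair alteration were exposed to compounds. Growth inhibition was expressed relative to vehicle-treated controls.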

[11] = NCI Yeast Anticancer Drug Screen. Data for the wt1 strain (AID 149);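 further: 0% = growth of vehicle-treated wt1 cultures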; details: S. cerevisiae wt1 strain (SPY 50644) growth inhibition, stronger effect = higher value
Procedure, shortened: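 Yeast wt1 strain exposed to compounds; growth inhibition measured relative to vehicle-treated controls.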

[12] = NCI Yeast Anticancer Drug Screen. Data for the rad50EPP+ strain (AID 151);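 further: 0% = growth of vehicle-treated control cultures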; details: S. cerevisiae rad50 mutant strain, stronger effect = higher value
Procedure, shortened: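 Yeast strain carrying rad50 alteration (rad50EPP+) exposed to compounds; growth inhibition measured relative to vehicle-treated controls.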

[13] = NCI Yeast Anticancer Drug Screen. Data for the rad50 strain (AID 155);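 further: 0% = growth of vehicle-only cultures of the same strain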; details: S. cerevisiae rad50 strain growth inhibition, stronger effect = higher value
Procedure, shortened: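 Yeast carrying a defined DNA repair defect were exposed to test compounds, and growth was compared with vehicle-treated controls to give percent inhibition.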

[14] = NCI Yeast Anticancer Drug Screen. Data for the rad14 strain (AID 159);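 further: 0% = growth of vehicle-treated control cultures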; details: S. cerevisiae rad14 strain growth inhibition, stronger effect = higher value
Procedure, shortened: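 Yeast cells carrying a defined DNA-repair defect were exposed to compounds, and growth inhibition was calculated relative to vehicle-treated control cultures.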

[15] = at 5.0 µM (retest, dose inferred, filed as 0.5)
[16] = at 50.0 µM (retest, dose inferred, filed as 5.0)

Measured: growth inhibition

Cc1nc2ccc(Br)cc2c(=O)n1-c1ccc(NC2OCC(O)C(O)C2O)cc1 (stereo not drawn)
inactive: [2]; [15] -3% | [2]; [16] 34% | [2]; at 50.0 µM 64% and 0.15% | [3]; at 1.2 µM 5% | [3]; at 3.7 µM 11% | [3]; at 11.0 µM 14% | [3]; at 33.0 µM 39% | [3]; at 100.0 µM 48% | [4]; [15] -3% | [4]; [16] 53% | [4]; at 50.0 µM -15.2% and 12.8% | [5]; at 1.2 µM 4% | [5]; at 3.7 µM 8% | [5]; [15] 7% | [5]; at 11.0 µM 17% | [5]; at 33.0 µM 49% | [5]; [16] 60% | [6]; at 1.2 µM 1% | [6]; at 3.7 µM 4% | [6]; at 11.0 µM 14% | [6]; at 33.0 µM 43% | [7]; at 1.2 µM 9% | [7]; at 3.7 µM 9% | [7]; at 11.0 µM 19% | [7]; at 33.0 µM 52% | [8]; at 1.2 µM 6% | [8]; at 3.7 µM 12% | [8]; at 11.0 µM 25% | [8]; at 33.0 µM 61% | [9]; [15] -38% | [9]; at 50.0 µM 62.4% and 13.8% | [10]; at 1.2 µM 4% | [10]; at 3.7 µM 6% | [10]; at 11.0 µM 18% | [10]; at 33.0 µM 55%
active: [1]; at 100.0 µM 90% | [5]; at 100.0 µM 90% | [6]; at 100.0 µM 86% | [7]; at 100.0 µM 90% | [8]; at 100.0 µM 89% | [9]; [16] 79% | [10]; at 100.0 µM 91%
73.2% (active) and -5.1% (inactive): [5]; at 50.0 µM

Clc1ccc(C(c2ccc(Cl)cc2)N2CCNCC2)cc1
inactive: [11]; at 1.2 µM 5% | [11]; at 3.7 µM 6% | [11]; at 11.0 µM 3% | [11]; at 33.0 µM 29% | [12]; at 1.2 µM 1% | [12]; at 3.7 µM 5% | [12]; at 11.0 µM 5% | [12]; at 33.0 µM 3% | [12]; at 100.0 µM -1% | [13]; at 1.2 µM -3% | [13]; at 3.7 µM -1% | [13]; [15] 38% | [13]; at 11.0 µM 6% | [13]; at 33.0 µM 67% | [1]; at 1.2 µM -19% | [1]; at 3.7 µM -19% | [1]; at 11.0 µM -10% | [1]; at 33.0 µM 49% | [14]; at 1.2 µM -36% | [14]; at 3.7 µM -30% | [14]; at 11.0 µM -41% | [2]; [15] -35% | [3]; at 1.2 µM -1% | [3]; at 3.7 µM -2% | [3]; at 11.0 µM 1% | [3]; at 33.0 µM 18% | [4]; [15] 61% | [5]; at 1.2 µM 1% | [5]; at 3.7 µM 3% | [5]; [15] 12% | [5]; at 11.0 µM 12% | [6]; at 1.2 µM -3% | [6]; at 3.7 µM -2% | [6]; at 11.0 µM -81% | [6]; at 33.0 µM 46% | [7]; at 1.2 µM -35% | [7]; at 3.7 µM -34% | [7]; at 11.0 µM -34% | [7]; at 33.0 µM 49% | [8]; at 1.2 µM -26% | [8]; at 3.7 µM -33% | [8]; at 11.0 µM -34% | [8]; at 33.0 µM 41% | [9]; [15] 45% | [10]; at 1.2 µM 3% | [10]; at 3.7 µM -7% | [10]; at 11.0 µM 4% | [10]; at 33.0 µM 65%
active: [11]; at 100.0 µM 98% | [13]; [16] 95% | [13]; at 50.0 µM 92% | [13]; at 100.0 µM 97% | [1]; [15] 70% | [1]; [16] 96% | [1]; at 50.0 µM 93% | [1]; at 100.0 µM 98% | [14]; at 33.0 µM 71% | [14]; at 100.0 µM 98% | [2]; [16] 98% | [3]; at 100.0 µM 92% | [4]; [16] 88% | [5]; at 33.0 µM 71% | [5]; [16] 96% | [5]; at 100.0 µM 94% | [6]; at 100.0 µM 99% | [7]; at 100.0 µM 98% | [8]; at 100.0 µM 98% | [9]; [16] 96% | [9]; at 50.0 µM 92.3% | [10]; at 100.0 µM 98%

O=S(=O)(CCC[C@H]1[C@@H](CCOCc2ccccc2)C2CCCN1O2)c1ccccc1 (stereo partly drawn)
inactive: [11]; at 1.2 µM 2% | [11]; at 3.7 µM 2% | [11]; at 11.0 µM 1% | [11]; at 33.0 µM 1% | [11]; at 100.0 µM 19% | [12]; at 1.2 µM 0% | [12]; at 3.7 µM -1% | [12]; at 11.0 µM 2% | [12]; at 33.0 µM 2% | [12]; at 100.0 µM 4% | [13]; at 1.2 µM -3% | [13]; at 3.7 µM -13% | [13]; [15] -9% | [13]; at 11.0 µM -13% | [13]; at 33.0 µM 10% | [13]; [16] -11% | [13]; at 50.0 µM -4.6% | [13]; at 100.0 µM 22% | [1]; at 1.2 µM 4% | [1]; at 3.7 µM 4% | [1]; [15] -9% | [1]; at 11.0 µM 5% | [1]; at 33.0 µM 13% | [1]; [16] -22% | [1]; at 50.0 µM -19.2% | [1]; at 100.0 µM 27% | [14]; at 1.2 µM 1% | [14]; at 3.7 µM -3% | [14]; at 11.0 µM 3% | [14]; at 33.0 µM 10% | [14]; at 100.0 µM 25% | [2]; [15] 9% | [2]; [16] 20% | [2]; at 50.0 µM -23.6% | [3]; at 1.2 µM 1% | [3]; at 3.7 µM 6% | [3]; at 11.0 µM 5% | [3]; at 33.0 µM 16% | [3]; at 100.0 µM 37% | [4]; [15] -7% | [4]; [16] 46% | [4]; at 50.0 µM 42.5% | [5]; at 1.2 µM 1% | [5]; at 3.7 µM 2% | [5]; [15] 22% | [5]; at 11.0 µM 2% | [5]; at 33.0 µM 6% | [5]; [16] 10% | [5]; at 50.0 µM -12.1% | [5]; at 100.0 µM 12% | [6]; at 1.2 µM -1% | [6]; at 3.7 µM -1% | [6]; at 11.0 µM -3% | [6]; at 33.0 µM 2% | [6]; at 100.0 µM 26% | [7]; at 1.2 µM 3% | [7]; at 3.7 µM 3% | [7]; at 11.0 µM 1% | [7]; at 33.0 µM 7% | [7]; at 100.0 µM 26% | [8]; at 1.2 µM 2% | [8]; at 3.7 µM 3% | [8]; at 11.0 µM 2% | [8]; at 33.0 µM 19% | [8]; at 100.0 µM 41% | [10]; at 1.2 µM 2% | [10]; at 3.7 µM 6% | [10]; at 11.0 µM 4% | [10]; at 33.0 µM 7% | [10]; at 100.0 µM 19%
